Source: PubChem (several laboratories)
FAK blocker = FAK kinase inhibitors, primary screen, biochemical. 97,000 tested, 0.84% active. Focal adhesion kinase 1 (Homo sapiens), Q05397. inhibition, %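 (tested at 7 µM)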. biochemical FAK kinase activity assay;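 note: 0% = DMSO and 100% = reference compound high control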
hDAT+cocaine = changed hDAT dopamine uptake under cocaine IC80, either direction, primary screen, cocaine antagonist project, cell-based, LLC-PK1 hDAT, [14C]-dopamine uptake, MLSMR; 110,000 tested, 1.3% active; Sodium-dependent dopamine transporter (Homo sapiens), Q01959; LLC-PK1 hDAT cells, [14C]-dopamine uptake with cocaine IC80; actives deviate in either direction; B-score at 10 µM;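 active = Z score or B-score, a plate-position-corrected score, falls beyond the plate's 99.7% confidence bounds, in either direction; inactive = both scores lie inside the 99.7% bounds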;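 note: scored against the spread of the other compound wells on the same plate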
PTK2B oligo ant = antagonists of Pyk2 self-association, primary screen, Q293 cells, FERM NanoBiT luminescence, HTS; stronger effect = lower value; z-score (the deposit names both 25 µM and 10 µM); 99,000 tested, 0.83% active;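 active = Z-score of -3 or lower, scaled per plate to the spread of control and sample wells; inactive = z-score above -3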;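 note: negative z-score means lost luminescence so less FERM oligomerization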
Mac1 fbg inh = inhibitors of CD11b/CD18 adhesion to fibrinogen, primary screen, K562 cells, luminescence; inhibition, % at 10 µM; 93,000 tested, 0.54% active; AID 1497, 2009; Integrin beta-2 (Homo sapiens) + Integrin alpha-M (Homo sapiens), P05107+P11215; ATPlite luminescence; Mn2+ added to activate the integrin;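 active = primary inhibition of 50% or more at 10 µM, then 40% or more on retest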
Mac1 fbg enh = enhancers of CD11b/CD18 adhesion to fibrinogen, primary screen, K562 cells, luminescence; Integrin beta-2 (Homo sapiens) + Integrin alpha-M (Homo sapiens), P05107+P11215; ATPlite luminescence; activation, % at 10 µM; 93,000 tested, 0.07% active;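 active = 10 µM primary screen giving 50% or more activity, confirmed by 40% or more on retest at that dose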
D1 allo mod = D1 CRE-luciferase signal change, two-sided – cell-based, HEK293 D1, dopamine EC30, D1 allosteric modulator project, primary screen. D(1A) dopamine receptor (Homo sapiens), P21728. 58,000 tested, 5.9% active. B-score at 10 µM. dopamine EC30 potentiation; actives deviate in either direction. AID 641, 2007;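 active = luminescence count or its row- and column-corrected plate score outside the 99.7% band of the plate's sample wells, on either side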
FAK inh confirm = FAK kinase inhibitors, retest, confirmation, biochemical; shares compounds with FAK blocker; FAK kinase biochemical inhibition assay; inhibition, % at 7 µM; 750 tested, 28% active; AID 794, 2007
Numbers without * were called inactive; . = no result shown. Shown is part of a subset that was picked to be rich in hits. Cut-off read from the data, not from the text of the source, unless noted: active = inhibition above about 19%; inactive = the rest.

SMILES	FAK blocker	hDAT+cocaine	PTK2B oligo ant	Mac1 fbg inh	Mac1 fbg enh	D1 allo mod	FAK inh confirm
Oc1ccc(Br)cc1/C=N/n1cnc2ccccc21	19*	-0.39	0.41	10	0	-0.089	6
Cc1ccc(S(=O)(=O)Cc2ccc(C(=O)NCc3cccs3)o2)cc1	-3	1.8	0.25	-1	-1	.	.
CSc1sc(C(=O)O)c2c1C(=O)CC(C)(C)C2	.	0.37	.	.	.	.	.
Cc1cc(NC(=O)CSc2c3c(nc4ccccc24)CCC3)no1	27*	.	.	-1	2	0.67	9
CCOC(=O)C1=NNC2(c3ccc(C)cc3)C(=O)N(c3ccc(Cl)cc3)C(=O)C12 (configuration not stated)	.	.	.	-27	0	.	.
Nc1nnc(Cc2ccc(Cl)cc2)s1	-3	0.56	0.07	-21	6	0.1	.
COc1ccc(CN(Cc2nc3ccccc3c(=O)[nH]2)C(=O)NC2CCCCC2)cc1	2	1.1	-1.1	-18	4	1.2	.
Cn1c(SCC(=O)Nc2ccc3nc(SCC(=O)N4CCCC4)sc3c2)nnc1-c1ccccc1	25*	2.1	.	-20	-2	.	9
C=C(c1cccc2ccccc12)P(=O)(O)O	29*	-0.27	-0.02	-6	-4	-0.43	20*
C=CCSc1nc2sc(-c3ccccc3)cc2c(=O)n1N	-1	-0.35	-0.28	-9	-4	.	.
CC1CCN(S(=O)(=O)c2ccc(NC(=O)Cn3nnc(-c4ccccc4F)n3)cc2)CC1	19*	-1.2	-0.33	5	-2	0.28	8
COCCn1c(NCc2ccccc2)nc2c1c(=O)[nH]c(=O)n2C	1	0.055	-0.27	-1	-2	2	.
Cc1cccc(-n2c(C)nc3c(cnn3-c3ccc(F)cc3)c2=O)c1	-1	-0.77	0.36	10	-5	0.4	.
CCC(C)NC(=O)c1ccc([N+](=O)[O-])c(Cl)c1 (configuration not stated)	.	.	.	-5	8	.	.
CC1C(c2ccccc2)N(C)C(c2ccccc2)C(C)C1(O)C#Cc1ccccc1 (configuration not stated)	.	.	-0.46	25	-1	.	.
Clc1ccc(OCCN2CCCCC2)c(Cl)c1	2	0.092	0.51	-6	-3	.	.
CCc1c(C)sc(NC(=O)C2CC2c2ccccc2)c1C(N)=O (configuration not stated)	35*	1.4	-0.72	-5	3	.	17
CCOc1c(Br)cc(C2NS(=O)(=O)N=C3CCCCCN32)cc1OC (configuration not stated)	47*	0.013	0.14	-5	-3	1.1	0
O=C(Nc1cccc(NC(=O)c2ccc(Br)o2)n1)c1ccc(Br)o1	26*	-0.052	0.7	-3	72	.	12
COc1ccc2[nH]c(=O)c(-c3noc(-c4ccccc4)n3)cc2c1	59*	0.14	-0.55	1	8	-0.2	36*
CCCCCCNC(=O)C(C(=O)OCC)C1CCCCC1 (configuration not stated)	3	-0.14	-0.2	5	-1	-0.2	.
O=c1oc2ccccc2c(Nc2ccc3ccccc3c2)c1[N+](=O)[O-]	24*	2.7	-1.6	1	-3	.	6
COc1ccc(NC(=O)C(C)NS(=O)(=O)c2ccc(NC(C)=O)cc2)cc1Cl (configuration not stated)	0	-0.074	1.6	.	.	-0.47	.
CCCn1c(SCC(N)=O)nc2c(c1=O)C1(CCCC1)Cc1ccccc1-2	10	.	-2	-14	0	.	.
Cc1nnc(SCC(=O)NC(C)(C)C)n1CCc1ccccc1	-4	-0.47	-0.62	.	.	-1.6	.
SMILES	FAK blocker	hDAT+cocaine	PTK2B oligo ant	Mac1 fbg inh	Mac1 fbg enh	D1 allo mod	FAK inh confirm
Cc1ccc(CSCC(=O)N/N=C/c2ccc(OCC(=O)Nc3ccc(C)cc3)cc2)cc1	26*	.	0.69	4	8	.	12
O=C(NCc1ccc2c(c1)OCO2)c1cc(-c2ccccc2)nn1CC1CC(c2cccnc2)=NO1 (configuration not stated)	.	1.7	.	.	.	.	.
O=c1[nH]cnc2sc3c(c12)CCCC3	26*	0.39	0.2	24	8	0.98	10
O=C(NCc1ccco1)c1cccn2c(=O)c3cc4ccccc4cc3nc12	37*	.	.	-12	48	.	17
CCSc1nc2c(c(=O)[nH]c(=O)n2C)n1C	-1	-0.39	1	-8	3	.	.
O=C1NCCc2c1[nH]c1c(Cl)ccc(Cl)c21	73*	0.13	-1.8	5	-5	0.35	62*
CCN(CC)c1ccc2cc(-c3nc4ccccc4[nH]3)c(=O)oc2c1	53*	0.35	-2.3	101	-5	-3.6*	31*
CC(C)NC(=O)c1onc(CSc2cccc(F)c2)c1C(=O)O	4	0.94	.	.	.	.	.
CC1(C)O[C@@H]2C[C@H]3[C@@H]4CCC5=CC(=O)C=C[C@]5(C)[C@@]4(F)[C@@H](O)C[C@]3(C)[C@]2(C(=O)CO)O1	.	1.7	.	.	.	0.31	.
Cc1cc(-n2c(C)cc(C(=O)CSc3ccc4c(c3)OCCO4)c2C)no1	2	2.1	0.48	9	-3	0.093	.
COC(=O)CSc1cc(C)nc2ccc(OC)cc12	19*	-0.14	-0.64	-5	-2	.	1
COc1cc(-c2nc(S(=O)(=O)c3ccc(Cl)cc3)c(N3CCOCC3)o2)cc(OC)c1OC	0	0.18	-0.08	-10	8	3	.
Cc1nc(SCC#N)c2c3c(sc2n1)CCC3	-1	-0.086	0.37	-28	-5	.	.
Cc1c(O)c(CN2CCCC2)cc2c1oc(=O)c1ccccc12	40*	-0.017	-0.12	-4	3	.	12
Cc1nn2c(c1-c1ccccc1)NC1=C(C(=O)CCC1)C2c1ccccc1 (configuration not stated)	25*	-0.28	-2.8	.	.	.	22*
NC(=O)[C@H](Cc1cc2ccccc2s1)NC(=O)[C@@H]1CC2(CC(c3cccc(NC(=O)[C@@H]4CCC(=O)N4)c3)=NO2)CN1C(=O)/C=C/Sc1ccccc1 (some centres not stated)	.	-0.32	.	.	.	.	.
COC(=O)c1[nH]c2ccc(C)cc2c1NC(=O)CN1CCCc2ccccc21	20*	1	-0.32	-34	108	2.2	22*
CCOC(=O)Cc1csc(NC(=O)Cc2cccs2)n1	19*	-0.16	0.58	5	-11	-0.55	3
